# From the supplement of paper PMC8728848
# This excerpt belongs to a sample that is enriched for the strongest signals.
# B1: Tachylectin-2 (Tachypleus tridentatus), TAL2_TACTR (protein)
# chain: VGGESMLRGVYQDKFYQGTYPQNKNDNWLARATLIGKGGWSNFKFLFLSPGGELYGVLNDKIYKGTPPTHDNDNWMGRAKKIGNGGWNQFQFLFFDPNGYLYAVSKDKLYKASPPQSDTDNWIARATEIGSGGWSGFKFLFFHPNGYLYAVHGQQFYKALPPVSNQDNWLARATKIGQGGWDTFKFLFFSSVGTLFGVQGGKFYEDYPPSYAHDNWLARAKLIGNGGWDDFRFLFF
# What was measured:
# Assay in all cases: glycan array binding signal (z-score within array); higher = stronger binding
# Details in all cases: glycan notation: IUPAC condensed, linker removed
# [1] = biological target: Fuc(a1-2)Gal(b1-4)GlcNAc
# Summary of the method: (§1)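 From the Consortium for Functional Glycomics database, 3228 arrays were curated, keeping only those whose protein sequence was available. Binding is given as a within-array Z-score averaged across arrays sharing a protein sequence and across linkers. Negative Z-scores can be read as non-binding.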
# [2] = biological target: Fuc(a1-2)[Gal(a1-4)]Gal(b1-4)GlcNAc
# Summary of the method: as §1
# [3] = biological target: Fuc(a1-2)[GalNAc(a1-3)]Gal(b1-4)GlcNAc(b1-2)Man(a1-3)[Fuc(a1-2)[GalNAc(a1-3)]Gal(b1-4)GlcNAc(b1-2)Man(a1-6)]Man(b1-4)GlcNAc(b1-4)GlcNAc
# Summary of the method: as §1
# [4] = biological target: Fuc(a1-2)[GalNAc(a1-3)]Gal(b1-4)GlcNAc(b1-3)Gal(b1-4)GlcNAc
# Summary of the method: as §1
# [5] = biological target: Fuc(a1-2)[GalNAc(a1-3)]Gal(b1-4)GlcNAc(b1-3)Gal(b1-4)GlcNAc(b1-3)Gal(b1-4)GlcNAc
# Summary of the method: as §1
# [6] = biological target: Fuc(a1-2)[GalNAc(a1-4)]Gal(b1-4)GlcNAc
# Summary of the method: as §1
# [7] = biological target: Gal(a1-4)Gal(b1-4)GlcNAc(b1-3)Gal(b1-4)Glc
# Summary of the method: as §1
# [8] = biological target: Gal(a1-4)GlcNAc
# Summary of the method: as §1
# [9] = biological target: Gal(b1-3)GlcNAc(b1-3)Gal(b1-4)Glc
# Summary of the method: as §1
# [10] = biological target: Gal(b1-3)GlcNAc(b1-3)Gal(b1-4)GlcNAc
# Summary of the method: as §1
# [11] = biological target: Gal(b1-4)GlcNAc(b1-2)Man(a1-3)[GlcNAc(b1-2)Man(a1-6)]Man(b1-4)GlcNAc(b1-4)GlcNAc
# Summary of the method: as §1
# [12] = biological target: Gal(b1-4)GlcNAc(b1-2)[Gal(b1-4)GlcNAc(b1-4)]Man(a1-3)[Gal(b1-4)GlcNAc(b1-2)[Gal(b1-4)GlcNAc(b1-6)]Man(a1-6)]Man(b1-4)GlcNAc(b1-4)GlcNAc
# Summary of the method: as §1
# [13] = biological target: Gal(b1-4)GlcNAc(b1-3)Gal(b1-4)GlcNAc
# Summary of the method: as §1
# [14] = biological target: Gal(b1-4)GlcNAc(b1-3)[Gal(b1-4)GlcNAc(b1-6)]Gal(b1-4)GlcNAc
# Summary of the method: as §1
# [15] = biological target: Gal3S(b1-4)[Fuc(a1-3)]Glc
# Summary of the method: as §1
# [16] = biological target: Gal6S(b1-4)Glc
# Summary of the method: as §1
# [17] = biological target: GalNAc(a1-3)GalNAc
# Summary of the method: as §1
# [18] = biological target: GlcNAc(a1-4)Gal(b1-4)GlcNAc(b1-3)Gal(b1-4)GlcNAc(b1-3)Gal(b1-4)GlcNAc
# Summary of the method: as §1
# [19] = biological target: GlcNAc(a1-6)Gal(b1-4)GlcNAc
# Summary of the method: as §1
# [20] = biological target: GlcNAc(b1-3)Man
# Summary of the method: as §1
# [21] = biological target: GlcNAc(b1-3)[GlcNAc(b1-4)][GlcNAc(b1-6)]GlcNAc
# Summary of the method: as §1
# [22] = biological target: GlcNAc(b1-4)Gal(b1-4)GlcNAc
# Summary of the method: as §1
# [23] = biological target: GlcNAc(b1-4)GlcNAc(b1-4)GlcNAc(b1-4)GlcNAc(b1-4)GlcNAc
# Summary of the method: as §1
# [24] = biological target: GlcNAc(b1-6)GalNAc
# Summary of the method: as §1
# [25] = biological target: Kdn(a2-3)Gal(b1-3)GalNAc
# Summary of the method: as §1
# [26] = biological target: Man(a1-2)Man(a1-2)Man(a1-6)[Man(a1-3)]Man
# Summary of the method: as §1
# [27] = biological target: Man(a1-2)Man(a1-3)[Man(a1-6)]Man(a1-6)[Man(a1-2)Man(a1-3)]Man(b1-4)GlcNAc(b1-4)GlcNAc
# Summary of the method: as §1
# [28] = biological target: Man(a1-3)[Man(a1-6)]Man(a1-6)[Man(a1-3)]Man
# Summary of the method: as §1
# [29] = biological target: Neu5Ac(a2-3)Gal(b1-4)GlcNAc
# Summary of the method: as §1
# [30] = biological target: Neu5Ac(a2-3)Gal(b1-4)GlcNAc(b1-3)Gal(b1-3)GlcNAc
# Summary of the method: as §1
# [31] = biological target: Neu5Ac(a2-3)Gal(b1-4)GlcNAc6S
# Summary of the method: as §1
# [32] = biological target: Neu5Ac(a2-6)Gal(b1-4)GlcNAc
# Summary of the method: as §1
# [33] = biological target: Neu5Ac(a2-6)Gal(b1-4)GlcNAc(b1-2)Man(a1-3)[Man(a1-6)]Man(b1-4)GlcNAc(b1-4)GlcNAc
# Summary of the method: as §1
# [34] = biological target: Neu5Ac(a2-6)Gal(b1-4)GlcNAc(b1-3)Gal(b1-4)GlcNAc
# Summary of the method: as §1
# [35] = biological target: Neu5Gc(a2-3)Gal(b1-3)[Fuc(a1-4)]GlcNAc
# Summary of the method: as §1
binder,measurement,setting,value
B1,glycan array binding signal (z-score),[1],-0.309
same,glycan array binding signal (z-score),[2],-0.436
same,glycan array binding signal (z-score),[3],4.37
same,glycan array binding signal (z-score),[4],4.29
same,glycan array binding signal (z-score),[5],4.11
same,glycan array binding signal (z-score),[6],3.88
same,glycan array binding signal (z-score),[7],-0.296
same,glycan array binding signal (z-score),[8],0.001
same,glycan array binding signal (z-score),[9],-0.315
same,glycan array binding signal (z-score),[10],-0.357
same,glycan array binding signal (z-score),[11],-0.295
same,glycan array binding signal (z-score),[12],-0.294
same,glycan array binding signal (z-score),[13],-0.367
same,glycan array binding signal (z-score),[14],-0.43
same,glycan array binding signal (z-score),[15],-0.39
same,glycan array binding signal (z-score),[16],-0.268
same,glycan array binding signal (z-score),[17],4.41
same,glycan array binding signal (z-score),[18],3.96
same,glycan array binding signal (z-score),[19],4.99
same,glycan array binding signal (z-score),[20],-0.096
same,glycan array binding signal (z-score),[21],-0.413
same,glycan array binding signal (z-score),[22],1.17
same,glycan array binding signal (z-score),[23],0.004
same,glycan array binding signal (z-score),[24],1.42
same,glycan array binding signal (z-score),[25],-0.296
same,glycan array binding signal (z-score),[26],-0.33
same,glycan array binding signal (z-score),[27],-0.173
same,glycan array binding signal (z-score),[28],-0.344
same,glycan array binding signal (z-score),[29],-0.374
same,glycan array binding signal (z-score),[30],-0.256
same,glycan array binding signal (z-score),[31],-0.232
same,glycan array binding signal (z-score),[32],-0.176
same,glycan array binding signal (z-score),[33],-0.295
same,glycan array binding signal (z-score),[34],-0.249
same,glycan array binding signal (z-score),[35],-0.316
